Shown are actives, neighbours in structure and some others; about 27% of the full set was active somewhere.
CYP2C19 inhib = blocks human cytochrome P450 2C19; P33261; CYP2C19 Supersomes, luciferin-H EGE luminescence, 30 min; inhibition, % at 5 µM; 96,000 tested, 21% active;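 active = CYP2C19 inhibition above a set limit at 5 µM in the primary screen, cut at about 50% in these data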;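 also: plate controls were negative control wells for no effect and 2.5 mM tranylcypromine positive control for full effect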
CYP2C9 activ = increases human cytochrome P450 2C9 activity; 96,000 tested, 1.4% active; AID 1024; recombinant CYP2C9, luciferin-H conversion, luminescence; stronger effect = higher value; factor 1 = untreated enzyme, 0 = blocked; activation factor at 5 µM; P11712;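 active = activation factor of 2 or more for CYP2C9 at a 5 µM dose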;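 also: 0 = sulfaphenazole-blocked wells and 1 = vehicle-only wells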
CYP2C19 act = activators of human cytochrome P450 2C19 | AID 1025 | 96,000 tested, under 10 active | activation factor at 5 µM | recombinant CYP2C19, luciferin-H EGE luminescence; stronger effect = higher value; 0 = fully inhibited enzyme, 1 = untreated enzyme | P33261;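 active = activation factor of at least 2 at 5 µM in the primary screen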;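 also: 0 = wells with 2.5 mM tranylcypromine and 1 = vehicle-only wells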
CYP2C9 inh = inhibitors of human CYP2C9; P11712; CYP2C9 Supersomes, luciferin-H conversion, luminescence; inhibition, % at 5 µM; 96,000 tested, 20% active;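 active = blocking of liver enzyme CYP2C9 beyond about 50% at 5 µM, limit read from the data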
Cav3 T inh = inhibitors of human Cav3.2 T-type calcium channel. Cav3.2-expressing cells, Fluo-4 calcium fluorescence FDSS; stronger effect = lower value. 100,000 tested, 4% active. AID 449739. B-score at 10 µM;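 active = single-dose well whose peak fluorescence ratio is a statistical outlier from its plate by either plate-standardised score or position-corrected B-score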
Target sequence (O95180 whole entry, looked up): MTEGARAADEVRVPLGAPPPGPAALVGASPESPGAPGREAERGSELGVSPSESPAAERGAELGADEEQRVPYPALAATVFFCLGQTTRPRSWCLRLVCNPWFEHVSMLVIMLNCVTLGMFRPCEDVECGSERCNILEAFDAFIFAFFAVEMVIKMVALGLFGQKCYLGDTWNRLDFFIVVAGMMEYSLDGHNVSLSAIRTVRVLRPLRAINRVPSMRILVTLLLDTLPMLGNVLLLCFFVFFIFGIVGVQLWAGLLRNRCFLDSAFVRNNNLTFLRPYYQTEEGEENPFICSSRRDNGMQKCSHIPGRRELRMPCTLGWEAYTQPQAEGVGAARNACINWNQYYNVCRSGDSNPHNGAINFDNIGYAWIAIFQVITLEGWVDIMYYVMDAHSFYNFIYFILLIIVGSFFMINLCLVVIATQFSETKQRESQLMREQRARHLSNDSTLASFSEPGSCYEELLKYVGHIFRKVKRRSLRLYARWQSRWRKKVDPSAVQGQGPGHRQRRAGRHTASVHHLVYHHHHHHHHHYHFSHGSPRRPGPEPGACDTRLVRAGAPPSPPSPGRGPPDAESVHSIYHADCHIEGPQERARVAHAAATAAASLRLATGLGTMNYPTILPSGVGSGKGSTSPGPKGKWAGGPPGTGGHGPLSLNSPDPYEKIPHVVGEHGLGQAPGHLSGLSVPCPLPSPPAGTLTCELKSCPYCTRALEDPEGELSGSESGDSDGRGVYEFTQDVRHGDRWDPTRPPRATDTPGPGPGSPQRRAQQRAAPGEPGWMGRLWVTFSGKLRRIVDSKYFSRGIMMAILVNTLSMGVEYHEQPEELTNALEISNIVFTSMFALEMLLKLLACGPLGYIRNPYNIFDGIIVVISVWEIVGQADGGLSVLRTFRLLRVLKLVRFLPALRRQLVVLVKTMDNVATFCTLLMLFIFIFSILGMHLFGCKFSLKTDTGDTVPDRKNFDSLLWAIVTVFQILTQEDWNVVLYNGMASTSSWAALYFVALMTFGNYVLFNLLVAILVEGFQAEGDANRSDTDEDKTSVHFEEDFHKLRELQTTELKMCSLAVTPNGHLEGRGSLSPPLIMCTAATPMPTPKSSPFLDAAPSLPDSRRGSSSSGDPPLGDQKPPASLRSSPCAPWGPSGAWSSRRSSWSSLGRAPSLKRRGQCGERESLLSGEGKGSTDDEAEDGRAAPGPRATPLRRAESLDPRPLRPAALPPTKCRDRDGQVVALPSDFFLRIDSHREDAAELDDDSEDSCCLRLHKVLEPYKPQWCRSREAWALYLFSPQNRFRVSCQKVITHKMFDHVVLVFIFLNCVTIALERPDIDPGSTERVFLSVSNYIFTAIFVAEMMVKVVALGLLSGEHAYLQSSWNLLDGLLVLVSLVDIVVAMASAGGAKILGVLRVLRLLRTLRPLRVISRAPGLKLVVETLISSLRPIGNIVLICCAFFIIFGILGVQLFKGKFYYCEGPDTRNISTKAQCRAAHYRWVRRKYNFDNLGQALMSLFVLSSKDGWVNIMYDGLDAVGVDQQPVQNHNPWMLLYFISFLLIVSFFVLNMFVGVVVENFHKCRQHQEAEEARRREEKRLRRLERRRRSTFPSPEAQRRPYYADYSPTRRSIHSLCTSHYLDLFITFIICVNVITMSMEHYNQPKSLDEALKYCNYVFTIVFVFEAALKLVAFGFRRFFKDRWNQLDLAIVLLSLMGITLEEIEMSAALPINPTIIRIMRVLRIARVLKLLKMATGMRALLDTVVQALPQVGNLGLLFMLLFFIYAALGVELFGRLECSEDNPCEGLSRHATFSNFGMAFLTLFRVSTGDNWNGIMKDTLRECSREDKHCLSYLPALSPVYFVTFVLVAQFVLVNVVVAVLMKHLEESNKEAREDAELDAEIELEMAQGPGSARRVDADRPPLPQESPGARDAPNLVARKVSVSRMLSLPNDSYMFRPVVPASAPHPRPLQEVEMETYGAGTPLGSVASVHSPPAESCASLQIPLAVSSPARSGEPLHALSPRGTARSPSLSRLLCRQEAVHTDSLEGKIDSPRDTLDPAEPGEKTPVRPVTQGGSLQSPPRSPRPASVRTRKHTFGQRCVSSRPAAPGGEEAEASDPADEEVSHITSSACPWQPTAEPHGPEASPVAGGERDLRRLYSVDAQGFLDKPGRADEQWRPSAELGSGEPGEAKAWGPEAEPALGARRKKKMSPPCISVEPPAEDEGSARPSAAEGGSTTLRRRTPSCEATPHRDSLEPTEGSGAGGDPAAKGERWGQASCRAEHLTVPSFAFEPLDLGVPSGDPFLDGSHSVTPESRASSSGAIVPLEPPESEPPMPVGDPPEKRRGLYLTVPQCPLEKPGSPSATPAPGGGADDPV
The depositor's hits bear a star; x = no result shown; ! = repeats disagree.

SMILES	CYP2C19 inhib	CYP2C9 activ	CYP2C19 act	CYP2C9 inh	Cav3 T inh
Cc1cccc(N2C(=O)c3cccc4c(N(C)CCO)ccc(c34)C2=O)c1	26	0.9	0.7	7	x
O=c1[nH]cnc2scc(-c3ccc(F)cc3)c12	46	1.4	0.5	-39	0.35
Cc1ccc(C(=O)ON=C2CCN(c3ccc([N+](=O)[O-])cc3)CC2)cc1	1	0.9	1	10	0.25
CCOC(=O)c1cccc(NC(=O)CSc2nnc(-c3ccoc3C)n2CCOC)c1	83*	0.1	0.2	89*	0.29
COc1ccc(Cn2nnnc2C(C(C)C)N2CCN(c3ccccc3OC)CC2)cc1 (configuration not stated)	92*	0	0.1	97*	x
Cc1noc(/C=C/N(C)C)c1S(=O)(=O)N(C)CC(=O)N1CCc2ccccc21	4	0.6	1	39	1.2
CS(=O)(=O)Nc1ccc(C(=O)N2CCN(c3ccccc3)CC2)cc1	-8	1	1.1	2	0.38
Cc1ccc(S(=O)(=O)Cn2nnnc2CN2CCCC3(CCCCC3)C2)cc1	93*	0.2	0.1	83*	-0.79
N=c1oc2ccccc2cc1-c1nc2ccccc2c(=O)[nH]1	27	0.8	0.7	19	x
O=C(Oc1ccc2cccc(OC(=O)N3CCOCC3)c2c1)N1CCOCC1	1	0.9	1	13	0.79
Cc1cc(C)n2c(SCc3ccccc3Cl)nnc2n1	37	2.8*	0.6	-178	-1.1
CCCCCCn1c(C(C)NC(=O)c2ccco2)nc2ccccc21 (configuration not stated)	42	0.4	0.6	56*	-10*
CSc1sc(C(=O)O)c(C)c1C(C)=O	-7	1.1	1.1	-7	-1.5
Cc1ccc2nsnc2c1NS(=O)(=O)c1c(C)ccc2nsnc12	35	0.4	0.6	56*	1.5
CCOC(=O)c1sc(NC(=O)C2CC=CCC2C(=O)O)nc1C (configuration not stated)	-23	0.9	1.2	7	x
COc1cccc(C2CC(c3c(Cl)cccc3Cl)n3nc(N)nc3N2)c1 (configuration not stated)	19	0.9	0.8	9	1
COc1ccc(/C=N/Nc2nc3ccccc3o2)cc1O	51*	0.5	0.5	52*	-0.46
CS(=O)(=O)N(CC(=O)Nc1cc(Cl)ccc1Cl)c1ccccc1Cl	96*	0.2	0	77*	-4.7*
CC1(C)Cc2c(C#N)c(OCC(=O)c3ccc(Cl)cc3)nc(-c3ccoc3)c2CO1	79*	0.6	0.2	38	-1.6
CCOC(=O)C1CCN(C(C(=O)Nc2ccc3c(c2)OCCO3)c2ccccc2)CC1 (configuration not stated)	13	0.1	0.9	89*	-3.4
CCCOc1ccc(C(=O)NC(=S)Nc2nc(C)c(C(=O)N(C)C)s2)cc1	63*	0.6	0.4	43	0.05
COCCn1c(SCc2ccc(C(=O)OC)o2)nc2cc(Cl)ccc2c1=O	94*	0.1	0.1	93*	-3.9*
COC(=O)c1ccc(NC(=O)CSc2nnc(COc3c(C)cccc3C)o2)cc1	16	0.6	0.8	42	-0.46
Cc1ccc(NC(=O)CCc2ccc(S(=O)(=O)NC3CCCCC3)cc2)cc1	22	0.6	0.8	41	-1.7
CN(C)C(=O)N1CCN(C(=O)c2ccco2)CC1	-15	1	1.2	1	1
SMILES	CYP2C19 inhib	CYP2C9 activ	CYP2C19 act	CYP2C9 inh	Cav3 T inh
Cc1ccc(CNc2ccc(Cl)cc2[N+](=O)[O-])cc1	6	0.9	0.9	11	x
O=C(Cn1nnc(-c2ccccc2)n1)N=Nc1c(O)[nH]c2ccccc12	0	1	1	1	1.1
N/C(COc1cccc(Cl)c1)=N\NS(=O)(=O)c1ccccc1	31	1	0.7	4	-0.025
CCC(Sc1nnc2c3ccccc3n(CC)c2n1)C(=O)Nc1sc2c(c1C#N)CCCC2 (configuration not stated)	38	0.5	0.6	52*	-3.6
C=CCC(C)(NCc1ccccc1)c1ccco1 (configuration not stated)	35	0.8	0.6	22	-0.28
CC(C)c1[nH]c(=O)c(C#N)c2c1COC(C)(C)C2	17	1.1	0.8	-6	1
N/C(=N\OC(=O)CC1CCCCC1)c1ccccn1	24	0.9	0.8	10	-3.4
CC1(C(=O)NC2CCCCCCC2)CCC(=O)N1Cc1cccs1 (configuration not stated)	71*	1.3	0.3	-28	0.35
Cn1cc(C(=O)c2ccc(Cl)cc2Cl)cc1C(=O)O	-7	0.9	1.1	6	x
COc1cc(NC(=O)C2CCCN(c3ncccn3)C2)cc(OC)c1 (configuration not stated)	x	x	x	x	0.21
COc1cc([C@@H]2c3cc4c(cc3[C@@H](NC3CCN(Cc5ccccc5)CC3)[C@H]3COC(=O)[C@H]23)OCO4)cc(OC)c1O	x	x	x	x	0.63
COc1ccc2c(=O)c3c(=O)n(Cc4ccco4)c(C4CCCCC4)nc3oc2c1	53*	0.7	0.5	26	x
Cc1ccc(C)c(OCC(=O)Nn2c(C)nc3ccccc3c2=O)c1	5	0.2	0.9	78*	2.1
O=[N+]([O-])c1ccc(O)c(-c2nc(-c3ccccc3)c(-c3cccs3)[nH]2)c1	11	0.1	0.9	92*	0.43
COCCNS(=O)(=O)c1cc(-c2nn(C)c(=O)c3ccccc23)ccc1C	57*	0.3	0.4	70*	0.68
COc1ccc(Cn2nnnc2C(c2cccs2)N2CCSCC2)cc1 (configuration not stated)	83*	0.4	0.2	59*	-2.2
Cn1c(C(=O)N2CCN(c3nc4ccccc4s3)CC2)cc2sccc21	-7	1.2	1.1	-23	1.1
CC(=O)Nc1nnc(SCc2ccccc2F)s1	46	1.2	0.5	-16	-0.014
CCOC(=O)Nc1ccc2c(CN3CCN(S(=O)(=O)c4ccccc4)CC3)cc(=O)oc2c1	x	x	x	x	-0.41
Cc1ccc(NC(=O)CN(C)C(=O)CSc2nc3ccccc3c(=O)n2Cc2ccco2)cc1	31	0.2	0.7	79*	x
Cc1nn(C(C)C(=O)NNC(=S)Nc2ccc(F)cc2)c(C)c1[N+](=O)[O-] (configuration not stated)	8	0.4	0.9	55*	-0.84
O=C(c1cc2n(n1)C(C(F)(F)F)CC(c1ccco1)N2)N1CCN(c2ccccn2)CC1 (configuration not stated)	-8	0.6	1.1	37	-1
Cc1ccc(CNC(=O)CN2C(=O)COc3ccc(C)cc32)cc1	69*	1.1	0.3	-12	-0.052
O=C(COC(=O)c1cccc(S(=O)(=O)N2CCc3ccccc32)c1)NC1CCS(=O)(=O)C1 (configuration not stated)	42	0.7	0.6	31	-0.075
Cc1cccc(OCCCC(=O)NC(C)C)c1	31	1	0.7	4	2.3
CC(C)CC(=O)Nc1nc2c(c(=O)[nH]1)CCCC2	-3	0.9	1	12	0.59
COc1ccccc1OCCCn1c(C)c(C#N)c2ccccc21	29	0.2	0.7	78*	-2.3
Cc1[nH]n(-c2ccccc2)c(=O)c1C1(C(F)(F)F)C(=O)N(c2ccc(F)cc2)C2=C1C(=O)CC(C)(C)C2 (configuration not stated)	26	0.2	0.7	78*	2.1
CC(C)CNC(=O)COc1ccc2c3c(c(=O)oc2c1)CCC3	48	0.2	0.5	76*	0.62
c1ccc(Cn2nnnc2CN2CCN(c3ncccn3)CC2)cc1	19	0.1	0.8	93*	0.42

Source: PubChem (several laboratories)
